# Screens from PubChem.
# Pf apPOL block: Pf-apPOL DNA polymerase inhibition. Recombinant Pf-apPOL, molecular beacon fluorescence, 1.5 h. inhibition, % at 10 µM. 0.25% of 210,000 active. AID 1794808
# mHTT-CaM PPI inh: inhibitors of human mutant huntingtin-calmodulin interaction. AID 1671202. 3.6% of 190,000 active. AlphaScreen His-mHTT/GST-CaM binding, luminescence. inhibition, % at 15 µM. P42858;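 also: 0% = both proteins with DMSO and 100% = one protein alone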
# * hit, by the source's call; i = inactive; / = not tested or not shown. The list is not random: actives were taken first. Their share in the collection is about 3.6%. Rule as the data show it: active = inhibition above about 50%; inactive = the rest.
SMILES,Pf apPOL block,mHTT-CaM PPI inh
COCC(C)NC(=O)c1ccc([N+](=O)[O-])cc1Cl (centres undefined),109*,1
COc1cccc(N2CC(C(=O)O)CC2=O)c1 (centres undefined),-1,-4
O=[N+]([O-])c1cc(C=Nc2c(-c3ccco3)nc3ccccn23)c(Cl)cc1Cl,6,23
CCCCNC(=O)c1ccc2c(c1)nc(C)n2-c1cc(C)ccc1OC,-7,11
c1ccc(-c2noc(-c3cc(N4CCOCC4)nc4ccccc34)n2)cc1,-4,-16
CCOC(=O)CC[C@@H]1CC[C@]2(CCCN(S(=O)(=O)c3ccccc3)C2)O1,-4,-4
COc1ccc(-n2ccn3cc(-c4ccc(F)cc4)nc3c2=O)cc1,3,-4
CSc1cccc(NC(=O)N2CCc3c(c(-c4nc(C5CC5)no4)nn3C)C2)c1,-6,52*
CCN(CC)S(=O)(=O)c1ccc(OC)c(NC(=O)CCc2ccccc2)c1,6,1
COc1ccccc1NC(=O)N1CCC2(CC1)Nc1ccccc1-n1cccc12,-6,35
COc1ccc(/C=C2/SC(N3CCCCC3)=NC2=O)c(OC)c1,0,16
Cc1cc(C(=O)Nc2cccc(OC(C)C)c2)c(C)o1,-5,51*
CNC(=O)Nc1ccc(C2(C(=O)N3CCN(c4ccccc4)CC3)CCC2)cc1,1,11
Cc1cccc(OCC(=O)Nc2ccc(-c3nc4ncccc4o3)cc2)c1C,0,75*
COc1ccc2[nH]cc(CCN3CC(C(=O)Nc4cccc(C)c4C)CC3=O)c2c1 (centres undefined),2,15
O=C1CCC=C1CSc1ccccc1,/,-7
Cc1cccc(C(=O)Nc2c3c(nn2C(C)(C)C)CS(=O)(=O)C3)c1,-1,1
COc1ccc(NC(=O)C[C@H]2C(=O)N(c3ccccc3)C[C@@H]2Cc2ccccc2)cc1,-7,18
Cc1nc2ccc(Cl)cc2c2c(N)c3ccccc3n12,-12,56*
COc1ccccc1C1CC(c2ccccc2F)=NN1C(=O)CN1CCCCC1 (centres undefined),-3,26
CC(C)(C)C(=O)Nc1ncccc1C=C1C(=O)Nc2ccccc21,-2,/
COc1ccccc1-c1nc(C2CCN(C(=O)c3cccc(Cl)c3)CC2)no1,13,63*
NS(=O)(=O)c1ccc(NC(=O)CCN2C(=O)SC(=Cc3ccccc3)C2=O)cc1,-2,6
O=C(c1cccc(N2CCNC(c3ccccc3)C2)n1)N1CCN(c2ccc(F)cc2)CC1 (centres undefined),-6,51*
O=C(Cc1cccc(F)c1)N1CCc2[nH]cnc2C1c1ccccn1 (centres undefined),-8,70*
SMILES,Pf apPOL block,mHTT-CaM PPI inh
OCCN(CCO)CC(O)COc1ccc(C23CC4CC(CC(C4)C2)C3)cc1 (centres undefined),-1,15
CCOc1ccccc1NC(=O)N1CCC2(CC1)Nc1ccccc1-n1cccc12,-7,21
CC1(C)OC(=O)C(=Cc2cc(Br)c(O)c(Br)c2)C(=O)O1,-7,3
Cc1ccnc(NC(c2ccccn2)c2ccc3cccnc3c2O)c1 (centres undefined),-4,100*
CC1(C)C2CCC1(C)C(OCC(O)CN1CCN(c3cccc(Cl)c3)CC1)C2 (centres undefined),-6,99*
CC1CCCCN1CC(=O)N1N=C(c2ccc(F)cc2)CC1c1cccn1C (centres undefined),-2,60*
CC1Oc2ccccc2C=C1C=CC(=O)O (centres undefined),-9,-2
CCN(Cc1ccccc1)S(=O)(=O)c1ccc(C(=O)Nc2nnc(CSC)o2)cc1,-13,12
Cc1nc(C2CCN(Cc3ccccn3)CC2)n[nH]1,-9,99*
CCCc1cc(C2CCCN2C(=O)c2cc(-c3ccc(OC)cc3)on2)no1 (centres undefined),0,-3
CC(C)(C)n1nc2c(c1NC(=O)c1ccco1)CSC2,39,71*
OCC(O)Cn1c2ccc(Br)cc2c2cc(Br)cc(Br)c21 (centres undefined),3,98*
Cn1cc(C(=O)Nc2ncc(C#N)s2)nn1,-2,-4
CNC(=O)Nc1ccc(C2(C(=O)N3CCN(c4cccc(Cl)c4)CC3)CCC2)cc1,1,67*
c1csc(C2=NN3C(C2)c2ccccc2OC3c2ccc3c(c2)OCO3)c1 (centres undefined),1,14
O=C1/C(=C/c2ccc([N+](=O)[O-])cc2)Sc2ccccc21,89*,11
COc1ccccc1C(=O)Nc1nnc(C2CC(=O)N(c3ccccc3)C2)o1 (centres undefined),-2,17
CCCC1c2cccn2CCN1C(=O)Nc1ccc(F)cc1 (centres undefined),-5,9
O=C(Cn1cnc2scc(-c3ccccc3)c2c1=O)NCc1ccco1,-9,19
CC(C)N1CCN(C(=O)C2CCN(c3cn[nH]c(=O)c3)CC2)CC1,-5,-2
O=C(Nc1ccccc1O)/C(=C1\Nc2ccc([N+](=O)[O-])cc2N1)[N+](=O)[O-],5,20
Clc1ccc(-c2csc(=Nc3ccccc3)n2CCCN2CCOCC2)cc1,-6,98*
O=C(O)COc1ccc2c(c1)OC(=Cc1ccc(Cl)c(Cl)c1)C2=O,63*,-5
Cc1noc(C)c1-c1nc(COc2ccc(C=C(C#N)S(C)(=O)=O)cc2)no1,-3,/
Cc1nnsc1C(=O)N1CCN(Cc2nc3ccccc3[nH]2)CC1,-6,-15
SMILES,Pf apPOL block,mHTT-CaM PPI inh
C#Cc1cccc(NC(=O)c2sc3nc(C)c(N=Nc4cc(Cl)cc(Cl)c4)c(C)c3c2N)c1,24,/
CSC1=NC(C)(C)Cc2ccccc21,-4,0
Cc1noc(-c2nn(C)c3c2CN(C(=O)Nc2ccc(Cl)cc2)CC3)n1,1,58*
N#Cc1c(N2CCCCC2)ncc2c(=O)c3ccccc3[nH]c12,0,4
Cc1ccccc1C(=O)N1CCc2c(c(C(=O)NCc3ccccc3)nn2C)C1,-16,11
O=C(c1ccccc1)N1CCC(CCNS(=O)(=O)c2ccc3c(c2)CCCC3)CC1,4,60*
COc1ccc(C2CC(=O)Oc3c(C(CCN4CCOCC4)c4cc(OC)c(OC)c(OC)c4)c(OC)cc(OC)c32)cc1 (centres undefined),-4,0
O=C(C1=NN(Cc2ccc(F)cc2)c2ccccc2S1(=O)=O)N1CCCCC1,-7,22
CCN(CC)CCCC(C)Nc1c2ccc(Cl)cc2nc2ccc(OC)cc12 (centres undefined),62*,/
Nc1c(Nc2ccccc2C(=O)O)c2ccccc2oc1=O,-2,20
CCOc1ccc2nc(C(=O)N3CCCCC3)sc2c1,-10,-10
CCC(=O)NCc1nc2c(n1CC)CN(C(=O)c1ccc(C(F)(F)F)s1)CC2,-5,6
CCCc1cc(C2CCCN2C(=O)c2cc(-c3ccccc3F)no2)no1 (centres undefined),0,-22
O=C(NCc1ccc(Cl)cc1)NCC1CCN(Cc2cccs2)CC1,-6,-17
Cc1ccc(C2Oc3ccccc3C3=C2C(c2cccs2)n2ncnc2N3)cc1 (centres undefined),-4,38
COc1ccc2[nH]cc(CCNC(=O)CC3CCN(C(=O)C4CCCCC4)CC3)c2c1,-6,9
O=C(Cn1nc(-c2ccc(Cl)cc2)c2ccccc2c1=O)N1CCOCC1,10,0
CN(CC(=O)N1CCCCCC1)S(=O)(=O)c1ccc(Cl)cc1,-3,2
